IMPase cell inh = qHTS Assay for Identifying the Cell-Membrane Permeable IMPase Inhibitors; 120,000 tested, under 10 active; CHO-M1 cells, IP1 accumulation, HTRF TR-FRET ratio; AID 901, 2007; inhibition (IP1 accumulation), % at 46.1 µM; active means well fitted curve in the direction sought with a large enough effect in the signal ratio, not every such curve was filed as active; inconclusive means small, poorly fitted or top-dose-only effect, or a change in a side signal; inactive means no such curve, though single readings can be large or run the other way; the % refers to the signal ratio;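 further: cells stimulated with carbachol in lithium chloride buffer; plate controls were DMSO basal wells for no effect and reference inhibitor wells for full effect; higher means more IMPase inhibition seen as more IP1 and lower FRET ratio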
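Cellular IMPase inhibition is scored as a rise in cytosolic IP1, detected by competitive TR-FRET between d2-labelled IP1 and a europium anti-IP1 antibody. M1-expressing CHO cells were stimulated with carbachol for 30 min at 37C, with lithium (50 mM LiCl) present in the buffer.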
IMPase Li inh = qHTS Assay for Identifying the Cell-Membrane Permeable IMPase Inhibitors: Potentiation with Lithium. 0.35% of 210,000 active. CHO-M1 cells, IP1 TR-FRET (IP-One), carbachol + lithium. Potency, µM (titrated, usually from 59.4 µM), for inactives: at the highest dose activity, negative = IMPase inhibition, actives largely listed as inhibitors. AID 1457, 2008;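 further: IP1 builds up when IMPase is blocked and the TR-FRET signal falls; potency means the concentration at half of the fitted maximal effect; plate controls were basal vehicle for no effect and high inhibitor control for full effect; nearly all actives have a fitted effect of over 50% in size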
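Steps: plate 2000 CHO-M1 cells per well and culture 16–30 h; add compound and lithium; incubate 30 min, 37C; add d2-IP1 tracer and Eu cryptate anti-IP1 antibody in lysis buffer; read after 10 min at room temperature.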
12-hLO inh = qHTS Assay for Inhibitors of 12-hLO (12-human lipoxygenase); Potency, µM (titrated, usually from 57.1 µM), without a hit: top-dose activity change, negative = inhibition, hits mostly inhibitors; AID 1452, 2008; purified 12-hLO, xylenol orange hydroperoxide absorbance; Polyunsaturated fatty acid lipoxygenase ALOX12 (Homo sapiens), P18054; 0.12% of 150,000 active; further: potency means the concentration at half of the fitted maximal effect; nearly all actives have a fitted effect of over 55% in size
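Xylenol orange chromogenic assay: hydroperoxide from 12hLO oxidises Fe(II), giving red-shifted Fe(III)-XO absorbance. Conditions: 150 nM enzyme, 40 uM arachidonic acid, 25 mM Hepes pH 7.0, 0.01% Triton X-100, 30 min, room temperature.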
ALDH1A1 block = qHTS Assay for Inhibitors of Aldehyde Dehydrogenase 1 (ALDH1A1) | Aldehyde dehydrogenase 1A1 (Homo sapiens), P00352 | Purified ALDH1A1, NADH fluorescence, propionaldehyde substrate | Potency, µM (highest dose often 75.3 µM), for inactives: at the highest dose activity, negative = inhibition, most hits filed as inhibitors | 7.3% of 220,000 active; active means well fitted inhibition curve with a large enough effect, not every such curve was filed as active; inconclusive means small, poorly fitted or top-dose-only effect, or another doubt; inactive means no such curve, though single readings can be large or run the other way;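 further: potency means the concentration at half of the fitted maximal effect; plate controls were no enzyme wells and a reference inhibitor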
Target sequence (P00352 whole entry, looked up): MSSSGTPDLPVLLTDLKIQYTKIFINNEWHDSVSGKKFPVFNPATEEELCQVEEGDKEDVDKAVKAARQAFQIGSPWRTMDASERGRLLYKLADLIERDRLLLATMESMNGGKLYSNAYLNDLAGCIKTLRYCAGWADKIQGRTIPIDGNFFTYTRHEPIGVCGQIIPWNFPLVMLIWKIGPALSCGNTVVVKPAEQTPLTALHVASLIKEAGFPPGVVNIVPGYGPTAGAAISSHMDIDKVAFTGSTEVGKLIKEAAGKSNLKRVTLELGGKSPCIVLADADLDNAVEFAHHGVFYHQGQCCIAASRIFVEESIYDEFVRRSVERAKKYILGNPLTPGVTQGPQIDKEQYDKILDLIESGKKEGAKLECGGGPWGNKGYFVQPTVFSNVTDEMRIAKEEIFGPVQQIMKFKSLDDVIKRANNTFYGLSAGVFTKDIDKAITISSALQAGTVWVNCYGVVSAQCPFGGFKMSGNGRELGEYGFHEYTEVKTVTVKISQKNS
HPGD inh = qHTS Assay for Inhibitors of HPGD (15-Hydroxyprostaglandin Dehydrogenase); Potency, µM, inactives show at the highest dose activity change, negative = inhibition, usual class: inhibitors; 4.3% of 150,000 active; purified HPGD, NADH fluorescence kinetic, PGE2 substrate; 15-hydroxyprostaglandin dehydrogenase [NAD(+)] (Homo sapiens), P15428; active means well fitted inhibition curve with a large enough effect, not every such curve was filed as active; inconclusive means small, poorly fitted or top-dose-only effect, or another doubt; inactive means no such curve, though single readings can be large or run the other way; further: potency means the concentration at half of the fitted maximal effect
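NADH formation kinetics: reaction with 30 uM PGE2 and 1 mM NAD+ (final), 20 nM enzyme, Tris-HCl pH 8 with Tween 20, after 15 min compound preincubation at room temperature. Fluorescence change, last versus first of five reads.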
PNC inhibitor = High Content Assay for Compounds that inhibit the Assembly of the Perinucleolar Compartment; activity change (PNC), negative = inhibition, % at 10 µM; PC3M PTB-GFP, PNC prevalence imaging, 16 h; hits give low values; 3.1% of 140,000 active; AID 2417, 2010;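 active means readout at or below -70, meaning at least 70% loss of cells showing the perinucleolar compartment, a nuclear body marking cancer cells; inconclusive means readout between -30 and a set limit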;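 further: plate controls were DMSO wells for no effect and camptothecin positive control wells for full effect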
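Compounds are pinned in duplicate onto adhered PC3M cells stably expressing GFP-tagged PTB and incubated 16 h at 37 C. Cells are then fixed, nuclei stained with Hoechst, and PNC-positive cells counted.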
Active calls of the source: *; ? = inconclusive; · = no result given; [ ] = another dose, or the depositor's remark. Sampled rows, rich in hits. Any-hit rate of the full collection: about 11%. Unless noted, the call rests on the fitted dose curve; in most records, active means well fitted curve in the direction sought with a large enough effect; inconclusive means small, poorly fitted or top-dose-only effect, or another doubt; inactive means no such curve, though single readings can be large; an effect the other way counts as inactive or inconclusive. Unless noted, on the % scale 0 is the no-effect control and ±100 the full control effect.

SMILES	IMPase cell inh	IMPase Li inh	12-hLO inh	ALDH1A1 block	HPGD inh	PNC inhibitor
CCOC(=O)c1c(NC(=O)CN2C(=O)CN(C)C2=O)sc(C)c1C	·	4.9%	·	7.7%	·	·
CCCCCCCN1N=C(C)C(C(=O)c2ccccc2)C1=O (stereo unspecified)	-3.6	13.4%[38.3 µM]	-18.8%	-3.6%	-0.2%	-84.8*
Cc1ccc(-[n+]2cc(=O)o[nH]2)cc1	·	-0.6%	-15.7%[11.4 µM]	0.1%[13.5 µM]	-5.5%	·
N#CCCN1CCN(C(=S)c2ccc(-c3cc(Cl)ccc3Cl)o2)CC1	5.9	18.0%[38.3 µM]	-11.0%	?	-13.8%	36.5
CCS(=O)(=O)c1ccc2c(c1)N(S(C)(=O)=O)CC(C(=O)NN)O2 (stereo unspecified)	·	4.9%	·	0.562µM*	·	·
CNc1ccccc1C(C)(C)c1cc(-c2ccco2)n[nH]1	11.0	0.5%[38.3 µM]	-27.3%	7.94µM*	-4.1%	12.0
COCCn1c(=O)c(-c2ccc(F)cc2)nc2cnc(Oc3cccc(Cl)c3)nc21	·	?	-1.7%	?	?	·
CCOC(=O)/C(=C\c1cn(C)c2ccccc12)[N+](=O)[O-]	6.0	10.1%	0.8%	6.31µM*	3.55µM*	-19.7
COc1ccc(-c2nc(-c3ccccc3)c(NC(C)(C)C)o2)cc1	·	19.2%	6.8%	0.5%	-4.6%	·
Cc1ccc(C(C)C)c(OCC(=O)Nc2ccc(Cl)cn2)c1	1.9	35.4%[38.3 µM]	-1.3%	7.8%	-7.1%	-18.3
CCCCCCOC(=O)CCc1c(C)nc(N)[nH]c1=O	1.1	30.4%[38.3 µM]	-0.9%	19.3%	0.6%	28.5
COc1cccc(/C=C/C(=O)O)c1C(C)C	·	-1.3%	0.5%	-2.7%	-15.0%	·
CSc1ccc(S(=O)(=O)Nc2ccc3c4c(cccc24)CC3)cc1	4.9	11.4%[38.3 µM]	-16.3%	?	-13.3%	31.9
CS(=O)(=O)N1CCC2(CCCN(c3ccccn3)C2)CC1	·	11.0%	1.6%	?	?	·
CCOC(=O)c1c(-c2ccc(OC)cc2)csc1NC(=O)C1CCCO1 (stereo unspecified)	·	15.9%	·	8.91µM*	·	·
COC(=O)CSc1nnnn1-c1cccc2ccccc12	1.4	3.2%	-0.5%	?	-26.3%	-9.9
COC(=O)c1ccc2c(=O)[nH]c(CN3c4ccccc4CC3C)nc2c1 (stereo unspecified)	1.6	-4.4%[38.3 µM]	-14.6%	11.2µM*	-12.8%	-3.9
COc1ccc(CCCC(=O)Nc2ccc(F)cc2)cc1	·	19.4%	-4.8%	-9.2%	-17.8%	-7.2
NNC(=O)c1ccc2ccccc2n1	·	13.0%	·	7.94µM*	·	·
O=C1CC(c2ccccc2Cl)=NN(c2ncnc3ccccc23)C1=O	·	17.6%	·	0.631µM*	·	·
Cn1cnc([N+](=O)[O-])c1Sc1nc2ccccc2[nH]1	·	·	·	20µM*	·	·
COc1ccc(NC(=O)N(CCC(C)C)C(C)c2ccccn2)c(OC)c1 (stereo unspecified)	4.7	37.9%[38.3 µM]	-1.1%	14.1µM*	-16.7%	17.8
O=C(O)[C@@H]1[C@@H](C(=O)NCc2cccnc2)[C@@H]2C=C[C@@H]1O2	·	-4.0%	-2.8%[11.4 µM]	2.9%[13.5 µM]	-12.7%	·
CCOC(=O)c1c(C)[nH]c(C(=O)CSc2ccc(Cl)cc2)c1C	9.6	31.5%[38.3 µM]	1.6%	9.2%	-4.8%	-17.3
